From PubChem BioAssay
GLS inh: inhibitors of human glutaminase (GLS); 410,000 tested, 0.21% active; GLS enzymatic activity, qHTS titration; Potency, µM (titrated, usually from 45.5 µM), most hits filed as inhibitors; AID 624170
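Human kidney-isoform GLS in 45 mM KH2PO4 pH 8.2, 0.02% Tween-20, with compound, started with 1mM L-Glutamine (added stock). Glutamate oxidase/HRP/Amplex red coupled fluorescence read at start and after 30 min at RT.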
JMJD2A Tudor: JMJD2A Tudor domain (human) inhibition | Potency, µM (top dose mostly 114 µM), hits mostly inhibitors | O75164 | 390,000 tested, 4.4% active | AlphaScreen JMJD2A-Tudor / H3K4me3 peptide binding; note: nearly all actives have a fitted effect of over 50% in size
Target sequence (O75164 whole entry, looked up, the tested form may be a part): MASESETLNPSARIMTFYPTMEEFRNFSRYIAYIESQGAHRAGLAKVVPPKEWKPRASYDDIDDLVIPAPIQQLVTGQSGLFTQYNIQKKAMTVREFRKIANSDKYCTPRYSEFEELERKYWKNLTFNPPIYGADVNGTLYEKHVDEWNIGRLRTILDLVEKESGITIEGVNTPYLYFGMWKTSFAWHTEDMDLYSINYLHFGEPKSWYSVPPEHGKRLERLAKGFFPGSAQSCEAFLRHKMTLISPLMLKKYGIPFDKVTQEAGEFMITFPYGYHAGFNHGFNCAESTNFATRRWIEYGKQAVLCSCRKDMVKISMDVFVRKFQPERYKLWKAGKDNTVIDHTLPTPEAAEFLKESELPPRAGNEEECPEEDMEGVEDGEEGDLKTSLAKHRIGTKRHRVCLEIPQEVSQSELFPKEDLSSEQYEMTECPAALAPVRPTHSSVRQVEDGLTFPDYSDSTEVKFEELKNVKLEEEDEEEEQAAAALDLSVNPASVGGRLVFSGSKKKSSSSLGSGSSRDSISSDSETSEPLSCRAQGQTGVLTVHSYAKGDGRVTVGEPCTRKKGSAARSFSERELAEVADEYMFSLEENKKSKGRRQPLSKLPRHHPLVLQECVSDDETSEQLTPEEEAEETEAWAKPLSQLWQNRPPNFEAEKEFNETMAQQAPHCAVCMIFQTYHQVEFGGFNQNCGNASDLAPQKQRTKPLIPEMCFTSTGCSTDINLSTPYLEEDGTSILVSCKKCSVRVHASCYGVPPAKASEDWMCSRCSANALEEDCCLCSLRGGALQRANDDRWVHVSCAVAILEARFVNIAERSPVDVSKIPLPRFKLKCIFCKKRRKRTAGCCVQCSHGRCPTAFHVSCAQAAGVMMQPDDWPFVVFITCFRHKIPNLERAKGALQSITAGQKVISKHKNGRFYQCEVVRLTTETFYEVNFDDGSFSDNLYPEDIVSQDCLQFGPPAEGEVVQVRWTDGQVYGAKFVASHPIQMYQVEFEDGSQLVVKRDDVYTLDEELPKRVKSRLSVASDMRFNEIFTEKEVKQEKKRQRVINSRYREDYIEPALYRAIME
G9a block: blocks human histone lysine methyltransferase G9a; G9a H3K9 monomethylation, AlphaScreen, 2 h; Potency, µM (top dose mostly 102 µM), most hits filed as inhibitors; 350,000 tested, 8.8% active; note: nearly all actives have a fitted effect of over 75% in size
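Step 1: enzyme (final 20 nM) with compound, 15 min RT. Step 2: substrate peptide 500 nM and SAM 20 uM, 2 h RT. Step 3: anti-H3K9me1 antibody and AlphaScreen beads, 10 min, then plate read.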
BAZ2B inh: BAZ2B (human) inhibition; Q9UIF8; AlphaScreen BAZ2B-H3K14Ac peptide displacement; Potency, µM (titrated, usually from 114 µM), actives largely listed as inhibitors; 360,000 tested, 4.4% active; AID 504333; note: nearly all actives have a fitted effect of over 60% in size
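Compounds, titrated to a top concentration of 110 uM, were incubated 30 min at room temperature with preformed BAZ2B/acetyl-K14 H3 peptide complex (50 nM each). Proximity signal was measured by AlphaScreen after 20 min with beads.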
HP1b binding inh: inhibitors of HP1-beta chromodomain binding to methylated histone tails. Potency, µM (top dose mostly 114 µM), most hits filed as inhibitors. P83916. AlphaScreen HP1-beta / biotin-H3K9me3 peptide binding. 390,000 tested, 0.56% active; note: nearly all actives have a fitted effect of over 70% in size
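HP1-beta protein (50 nM final) preincubated 30 min at room temperature with biotinylated H3(1-18)K9me3 peptide (50 nM) in PBS pH 7.4, 0.01% Tween-20, then compound added for 30 min. AlphaScreen streptavidin donor/nickel chelate acceptor beads (10 ug/mL final), 30 min dark, luminescence read.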
Each line names hits and unclear results; the compound was inactive in the other large screens; ! = a repeat was not active. This is a sample that favours compounds with a hit; in the whole collection about 10% have one here. Calls come from the whole dose curve; as a rule, active = well fitted curve in the direction sought with a large enough effect; inconclusive = small, poorly fitted or top-dose-only effect, or another doubt; inactive = no such curve, though single readings can be large; an effect the other way counts as inactive or inconclusive.

Cc1ccc(C2C(C#N)=C(N)Oc3n[nH]c(C)c32)cc1 (centres undefined)	none
CCCn1c(SCc2nc3ccccc3s2)n[nH]c1=O	JMJD2A Tudor inconclusive, G9a block 56.2µM
Cc1ccc(CO/N=C/c2c(O)cc(C)oc2=O)cc1	JMJD2A Tudor inconclusive, G9a block 31.6µM, BAZ2B inh inconclusive
[O-]/C(=C(\C(=S)Nc1cccc2ccccc12)[n+]1ccccc1)c1ccc(Cl)s1	JMJD2A Tudor inconclusive, G9a block inconclusive, BAZ2B inh 35µM, HP1b binding inh inconclusive
Clc1nssc1=Nc1ccccc1	GLS inh inconclusive, JMJD2A Tudor 79µM, G9a block 2µM, BAZ2B inh 28µM, HP1b binding inh 35µM
Cc1sc2ccccc2[n+]1CC(=O)c1ccccc1	JMJD2A Tudor inconclusive, G9a block 10µM, BAZ2B inh inconclusive
CCOc1cc(/C=N/NS(=O)(=O)c2ccccc2)ccc1OS(=O)(=O)c1ccc(C)cc1	G9a block 11µM
Cc1ccn2cc(-c3cccc([N+](=O)[O-])c3)nc2c1	BAZ2B inh inconclusive
O=S(=O)(Nc1ccc(-c2ccc(N3CCCC3)nn2)cc1)c1ccc(C(F)(F)F)cc1	none
Cc1cc(/C=C2\Cc3ccccc3C2=O)c(C)n1-c1ccccc1	none
COc1ccc(-c2nc3ccccn3c2NCc2ccc3c(c2)OCO3)cc1	JMJD2A Tudor inconclusive, G9a block inconclusive, BAZ2B inh 50µM
CCCn1c(=O)c2ccccc2n2c(SC(C)C(N)=O)nnc12 (centres undefined)	none
O=C(O)C(Cc1c[nH]c2ccccc12)N1C(=O)C2C3c4ccccc4C(c4ccccc43)[C@@H]2C1=O (some centres undefined)	G9a block 50µM
Cc1cccc(OCC(=O)Nc2nonc2NC(=O)COc2cccc(C)c2)c1	none (no result: G9a block, BAZ2B inh)
Cc1ccc(C(=O)NCCCn2ccnc2)cn1	BAZ2B inh 50.1µM
CC(NS(=O)(=O)c1ccc(Br)cc1)C(=O)NCCc1ccccc1 (centres undefined)	G9a block 40µM
CCS(=O)(=O)CCSC1OC(COC(C)=O)C(OC(C)=O)C(OC(C)=O)C1OC(C)=O (centres undefined)	none
CCS(=O)(=O)c1nc(S(=O)(=O)c2ccc(Cl)cc2)c(N2CCc3ccccc3C2)s1	G9a block 8.91µM
O=C(O)CC(NNC(=O)c1ccccc1)C(=O)Nc1cccc([N+](=O)[O-])c1 (centres undefined)	JMJD2A Tudor inconclusive, G9a block 50µM, BAZ2B inh inconclusive
COc1ccccc1CNC(=O)CNC(=O)N1CC(=O)Nc2ccccc21	none
Cc1cccc(NC(=O)CN2C(=O)N/C(=C\c3cccn3-c3cccc(C(=O)O)c3)C2=O)c1	G9a block 35µM, BAZ2B inh 56µM
CC(C)(NO)/C(=N\O)c1ccc(Cl)cc1	JMJD2A Tudor 40µM, G9a block 10µM, BAZ2B inh 56µM
Cc1cc2c(c(=O)n1CCCn1ccnc1)C(c1ccco1)C(C#N)=C(N)O2 (centres undefined)	G9a block inconclusive
Fc1ccc(C(OCCCc2cnc[nH]2)c2ccc(F)cc2)cc1	G9a block 45µM! (no result: GLS inh, JMJD2A Tudor, BAZ2B inh, HP1b binding inh)
Cn1c(-c2ccc3c(c2)OCO3)cnc1NC(=O)CCC(=O)NCCc1ccccc1	JMJD2A Tudor 56.2µM, BAZ2B inh inconclusive
O=[N+]([O-])c1cc(S(=O)(=O)C(F)(F)F)ccc1Sc1nc2ccccc2[nH]1	JMJD2A Tudor inconclusive, G9a block inconclusive, BAZ2B inh inconclusive
C/C(=N/NC(=O)c1ccc(C(C)(C)C)cc1)c1ccccn1	JMJD2A Tudor 45µM (no result: G9a block, BAZ2B inh)
CCOC(=O)C(C)Sc1nc(N2CCOCC2)c2c(c1C#N)CC(C)(C)OC2 (centres undefined)	none (no result: G9a block, BAZ2B inh)
Nc1nc(-c2ccc3c(c2)CCCC3)cs1	JMJD2A Tudor inconclusive, G9a block 18µM, BAZ2B inh 45µM
O=C(NNC(=S)Nc1cccc2ccccc12)c1cccc(Br)c1	G9a block inconclusive, HP1b binding inh inconclusive
COc1ccc(N2CCN(CC(=O)c3ccc(O)cc3O)CC2)cc1	JMJD2A Tudor inconclusive, G9a block 71µM, BAZ2B inh inconclusive
CC(C)(C)OC(=O)N1CCCN(C(=O)Nc2cccc(Cl)c2)CC1	none (no result: G9a block)
CC(C)(C)c1ccc(OCC(=O)NC(Cc2c[nH]c3ccccc23)C(=O)O)cc1 (centres undefined)	G9a block inconclusive, BAZ2B inh inconclusive
Cc1ccc2cc(C)c3nnc(SCC(=O)N4CCN(C(=O)c5ccco5)CC4)n3c2c1	G9a block 50µM
CC(=O)N/C(=C\c1ccccc1)C(=O)N1CCOCC1	none
CCOc1ccc(Br)cc1/C=N/NC(=O)c1ccncc1	none
Cc1cc(C)c(C)c(OCCN2CCOCC2)c1	G9a block 79µM
CCOC(=O)C1=C(c2ccccc2)N=c2s/c(=C\c3cc(OC)c(OC)c(OC)c3)c(=O)n2C1c1cccs1 (centres undefined)	G9a block inconclusive, BAZ2B inh inconclusive
CC(C)CN(C(=O)COC(=O)CSc1ccc(Br)cc1)C1CCS(=O)(=O)C1 (centres undefined)	none
CC(=O)N1[C@H](C)C=C[C@]1(Cc1ccccc1)C(=O)NCCc1c[nH]c2ccccc12	G9a block inconclusive, BAZ2B inh inconclusive
Clc1ccc(CN2CCN(c3ncccn3)CC2)cc1Cl	JMJD2A Tudor 13µM, BAZ2B inh 79µM (no result: G9a block)
CCCCn1c(N)c(N(CC)C(=O)c2ccc(N3CCCC3=O)cc2)c(=O)[nH]c1=O	G9a block 50µM
CN(C)c1ccc(/C=C(/NC(=O)c2ccccc2)C(=O)N/N=C/c2ccc([N+](=O)[O-])c(O)c2)cc1	JMJD2A Tudor 45µM, G9a block inconclusive, BAZ2B inh 18µM, HP1b binding inh inconclusive
CC(=O)N(CCc1ccccc1)Cc1cc2ccc(C)c(C)c2[nH]c1=O	none
O=C(NCC(c1ccco1)N1CCN(c2ccc(F)cc2)CC1)C(=O)NC1CC1 (centres undefined)	none
Cc1ccc(SCCN2CCN(C)CC2)cc1	G9a block 50µM
CN(C)/C=C1\SC(=S)N(c2ccc(F)cc2)C1=O	G9a block 63µM
Cc1nc(/N=C(\N)NC(=O)N2c3ccccc3Sc3ccccc32)nc2ccccc12	G9a block inconclusive
C[C@@H]1C=C[C@](Cc2ccccc2)(C(=O)NCCc2c[nH]c3ccccc23)N1C(=O)c1ccccc1	JMJD2A Tudor inconclusive, G9a block 50µM, BAZ2B inh inconclusive
CCc1ccccc1N1C(=O)c2cccc3c(N4CCOCC4)c([N+](=O)[O-])cc(c23)C1=O	JMJD2A Tudor inconclusive, G9a block 16µM, BAZ2B inh inconclusive
Cc1cc(NS(=O)(=O)c2ccccc2)c([N+](=O)[O-])cc1C	JMJD2A Tudor inconclusive, G9a block inconclusive, BAZ2B inh inconclusive
COc1ccc(CCNc2nc(-c3cccnc3)cs2)cc1OC	BAZ2B inh inconclusive (no result: G9a block)
CCOC(=O)/C(C#N)=C\c1ccc(N2CCN(C/C=C/c3ccccc3)CC2)cc1	none
COc1ccc(Cl)cc1NC(=O)c1c(NCc2ccc(C)o2)sc2c1CCCC2	JMJD2A Tudor inconclusive, G9a block inconclusive, BAZ2B inh inconclusive
CC(=O)OC(C)(C)C#CCN1CCCC1	none
